Measured values taken from the supplement of paper PMC6555819.

Columns and labels:
Assay in all cases: PBM binding z-score (relative to random genomic background probes); higher = stronger binding; sequences stand for … in GC…GCGATTGACAGCGTAGAATGAAGG
[1] = tested on: FXR:RXRa (NR concentration 270 nM, RXRa partner concentration 90 nM)
In short: (§1)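 Each nuclear receptor dimer, without ligand, was incubated for 1 h on custom Agilent 4×180K protein-binding microarrays. Binding was detected with antibodies against each partner (one per run), and scanned fluorescence was regression-normalized. The binding z-scores are referenced to random human genomic background probes.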

[2] = tested on: LXRa:RXRa (NR concentration 270 nM, RXRa partner concentration 90 nM)
In short: as §1

[3] = tested on: LXRa homodimer (NR concentration 270 nM)
In short: as §1

[4] = tested on: LXRb:RXRa (NR concentration 270 nM, RXRa partner concentration 90 nM)
In short: as §1

[5] = tested on: LXRb homodimer (NR concentration 270 nM)
In short: as §1

[6] = tested on: PPARa:RXRa (NR concentration 270 nM, RXRa partner concentration 90 nM)
In short: as §1

[7] = tested on: PPARg:RXRa (NR concentration 180 nM, RXRa partner concentration 90 nM)
In short: as §1

[8] = tested on: PPARg:RXRa 270nM:90nM, anti-RXR (NR concentration 270 nM, RXRa partner concentration 90 nM)
In short: as §1

[9] = tested on: PPARg:RXRa 30nM:10nM, anti-RXR (NR concentration 30 nM, RXRa partner concentration 10 nM)
In short: as §1

[10] = tested on: PPARg:RXRa 90nM:30nM, anti-RXR (NR concentration 90 nM, RXRa partner concentration 30 nM)
In short: as §1

| Sequence | PBM binding z-score [1] | PBM binding z-score [2] | PBM binding z-score [3] | PBM binding z-score [4] | PBM binding z-score [5] | PBM binding z-score [6] | PBM binding z-score [7] | PBM binding z-score [8] | PBM binding z-score [9] | PBM binding z-score [10] |
| --- | --- | --- | --- | --- | --- | --- | --- | --- | --- | --- |
| GGAAAGAGGGCAAAGTTGATAGCATCTGTCGACG | 2.04 | 1.94 | 0.254 | 1.64 | 0.832 | 4.24 | 6.06 | 6.9 | 5.92 | 7.29 |
| GCTAGCAGGCCATGTGGGTCACTCAATGACGGGC | -0.267 | -0.154 | -0.643 | -0.292 | -1.04 | 1.58 | 1.31 | 1.18 | -0.316 | 0.415 |
| ACTATTAGTTGAGACGAGGGCAGCCGATAGGTTG | 0.474 | -0.24 | -0.315 | -0.195 | 0.184 | -0.0872 | 0.689 | -0.013 | 0.136 | -0.0374 |
| CCTATTAGTTGACCATAAGGGCAAACGAAGCTCG | 1.04 | 0.336 | 0.545 | 0.644 | 0.599 | 0.695 | 0.426 | 0.45 | 0.0598 | 0.284 |
| TAGCCTAGGTCTTTGGGCCAGTATAGTACGCATC | -0.684 | -0.824 | -0.792 | -0.788 | -0.858 | -1.04 | 0.0223 | -0.571 | -0.609 | -0.513 |
| TCATAAAGGTAAATGCTAGGTGAAAGTCCGATCT | 1.41 | 1.31 | 0.158 | 0.935 | -0.29 | 1.55 | 0.57 | 2.52 | 4.21 | 3.45 |
| TTACCATGGTGAGCTGAGGTCGTTGATCCAACTC | 0.322 | 0.0093 | -0.568 | 0.111 | -1.05 | 0.702 | -0.38 | -0.0543 | -0.214 | -0.294 |
| TAGCCTAGGTAATTGGGCCAGTATAGTACGCATC | -0.768 | -1.07 | -0.581 | -0.51 | -0.491 | 0.679 | 0.785 | 0.424 | -0.205 | -0.132 |
| AGAATGAGGTAATTAAGATCAGGGAATTGCGGTC | 0.0653 | 0.204 | -0.0232 | -0.116 | -0.24 | 0.241 | 0.544 | 0.141 | -0.00971 | -0.0571 |
| GTACCAAGGTGAATAGGTCTTTGATGAGTAGGCG | 0.444 | 0.341 | -0.168 | 0.148 | -0.363 | 1.23 | 0.96 | 1.11 | 0.335 | 0.823 |
| CAAACTAGGTCACAGCGGTCAAAGTCCGTGCGTA | 5.25 | 5.23 | 5.2 | 4.06 | 0.739 | 5.65 | 8.85 | 7.4 | 5.13 | 7.02 |
| CGTCCAATGTCAGAGAGGTCAGTGAATGCCGAGT | 2.31 | 2.29 | 1.37 | 2.24 | 0.168 | 2.69 | 0.78 | 1.62 | 0.224 | 1.18 |
